Screens as filed in PubChem BioAssay.
Compounds with a hit are over-represented: about 3.3% of the library has one in this group of screens.
HCV inh: inhibitors of hepatitis C virus infection. Potency, µM (highest dose often 41.8 µM), without a hit: at the highest dose activity change, negative = inhibition, actives largely listed as inhibitors. AID 651820. Huh7.5.1 HCVcc-Cre infection, luciferase reporter, 44 h. 340,000 compounds, 3.4% hits; active means well fitted inhibition curve with a large enough effect; inconclusive means small, poorly fitted or top-dose-only effect, or another doubt; inactive means no such curve, though single readings can be large or run the other way
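Compounds are dispensed onto cells plated 4 h earlier at 1,000 per well, with HCVcc-Cre virus (about 0.5 moi) added next. Following 44 h of culture, luminescent signal is measured for 15 sec after 15 min with substrate at room temperature.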
VACV mCherry inh: inhibitors of vaccinia virus infection (mCherry reporter signal). Potency, µM (titrated, usually from 36.5 µM), for inactives: at the top dose activity change, negative = inhibition, actives largely listed as inhibitors. 310,000 compounds, 0.63% hits. AID 720579. Vaccinia virus mCherry reporter infection, fluorescence; calls by dose curve; tested in A549 cells; further: nearly all actives have a fitted effect of over 35% in size
VACV Venus inh: vaccinia inhibition (Venus reporter); Vaccinia virus Venus reporter expression, fluorescence; Potency, µM (highest dose often 36.5 µM), for inactives: at the highest dose activity change, negative = inhibition, usual class: inhibitors; 330,000 compounds, 0.46% hits; AID 720580; calls by dose curve; tested in A549 cells; further: nearly all actives have a fitted effect of over 30% in size
The depositor's hits bear a star; i = inactive; ? = inconclusive; · = no result given; [ ] = dose if it differs, or a comment. On the % scale 0 is the no-effect control and ±100 the full control effect; potency means the concentration at half of the fitted maximal effect.

SMILES	HCV inh	VACV mCherry inh	VACV Venus inh
O=C(Nc1cccc(-c2nc3cccnc3s2)c1)c1cccc(Br)c1	·	-12%	-8%
COc1ccc([C@H]2CC(=O)C=C(c3cccc(C#N)c3)C2)cc1	11%[8.37 µM]	i	?
C/C(=N\Nc1cccc2cccnc12)c1ccccn1	6.3µM*	i	-10%
O=C(Nc1ccc(-c2nc3cccnc3s2)cc1)c1ccc(Br)o1	11µM*	-10%	-21%
CCC(C)Nc1c2c(nc3c(-c4ccccc4)c(C)nn13)CCC2 (stereo not drawn)	2.2µM*	·	·
Cc1ccc(Cl)cc1NC(=O)CN1C(=O)c2ccccc2Sc2ncccc21	·	-12%	-1%
N=c1n(CCO)c2ccccc2n1Cc1ccccc1	16%	·	?
C/C(=N\Nc1ccccn1)c1cccs1	10µM*	-5%	-5%
CCOC(=O)c1ccc(NC(=O)c2cnc(N3CCCC3)nc2C)cc1	·	12%	1%
CS(=O)(=O)c1ccc(Cl)c(NC(=O)c2cccc(-n3cnnn3)c2)c1	3%	i	-10%
COCCn1c(SCC(=O)Nc2cc(Cl)ccc2OC)nc2c([nH]c3ccccc32)c1=O	·	-13%	-14%
CN(C)CCP(=O)(c1ccccc1)c1ccccc1	-8%	-11%	-9%
COc1ccc(CN2CCN(S(=O)(=O)c3ccc(C)cc3)CC2)cc1Br	32µM*	·	·
Cc1noc(C)c1COc1ccc(C(=O)Nc2ccccc2)cc1	-6%	-15%	-9%
COc1ccc(NC(=O)CSc2nc3c(sc4ccccc43)c(=O)n2CCCN2CCCC2)cc1	2.5µM*	·	·
O=C(Cn1c(SCC(=O)Nc2ccc(F)cc2)nc2ccccc21)NCc1ccccc1Cl	·	?	-25%
Cc1ccc(CC(=O)N2CCN(C(=O)C3CCCO3)CC2)cc1 (stereo not drawn)	12%	·	·
Cc1ccc2c(=O)cc(C(=O)Nc3sc4c(c3C(N)=O)CCCC4)oc2c1	·	-22%	-6%
CCN(CC)C(=O)c1cccc(NC(=O)CC23CC4CC(CC(C4)C2)C3)c1	14%	-9%	-17%
CCCCNC(=S)Nc1ccc(SC(F)F)cc1	11µM*	-23%	-26%
O=C(Nc1ccccc1)c1ccc(N2CCN(c3ccccn3)CC2)c(S(=O)(=O)N2CCOCC2)c1	-7%	·	·
CCc1cccc(C)c1NC(=O)CC1Oc2ccc(C)cc2NC1=O (stereo not drawn)	1%	-17%	-11%
CCCC(O)c1nc2ccccc2n1Cc1ccccc1OC (stereo not drawn)	·	i	-16%
COc1cc(NC(=O)C2=C(C)Nc3nnnn3C2c2ccc(SC)cc2)c(OC)cc1Cl (stereo not drawn)	·	-4%	2%
COc1cc(=O)n2c(c1C(=O)N(C)Cc1nonc1C)CCN(Cc1c(F)cccc1F)CC2	·	-10%	-2%
SMILES	HCV inh	VACV mCherry inh	VACV Venus inh
N#C/C(=C\Nc1ccccc1O)c1nc2ccccc2o1	10µM*	?	?
COc1ccc(NC(=O)c2c(-c3ccccc3)c(-c3ccccc3)nn(C)c2=O)cc1OC	·	4%	0%
Nc1nc(Cl)c(C=O)c(N2CCCCC2)n1	10µM*	-7%	0%
O=c1c2cc3c(cc2nc2sc(Nc4cccc([N+](=O)[O-])c4)nn12)OCO3	·	i	-8%
Cc1ccc2nc(N3CCN(C(=O)C4COc5ccccc5O4)CC3)sc2c1 (stereo not drawn)	·	-11%	-14%
N/C(=N\OC(=O)c1ccc2ccccc2c1)c1ccccn1	6%	-10%	-9%
COc1ccc(C(=O)Nc2ncccc2C)cc1S(=O)(=O)N1CCCc2ccccc21	1%	-17%	-11%
CCOC(=O)C1(Cc2ccccc2C(F)(F)F)CCN(CC(O)CO)CC1 (stereo not drawn)	-15%	i	-15%
CCC(=O)Nc1ccc(Cl)c(NC(=O)c2c(OC)cccc2OC)c1	-20%	i	-12%
O=C(CC1CCCCC1)NCCS(=O)(=O)N1CCN(c2ccccc2)CC1	14%	i	-14%
CCCc1cc(-c2nc(N)ncc2-c2csc(C)n2)c(O)cc1OC	1%	·	·
Cc1[nH]c(C)c(S(=O)(=O)N2CCCCC2C)c1C(=O)N1CCCC1 (stereo not drawn)	0%	·	·
Cc1ccc(Nc2nc(Nc3ccc(C)c(C)c3)nc(N3CCOCC3)n2)cc1C	·	2%[7.34 µM]	-11%[7.34 µM]
CC(=O)OC1CC(OC2C(O)CC(OC3C(O)CC(OC4CCC5(C)C(CCC6C5CCC5(C)C(C7=CC(=O)OC7)C(O)CC65O)C4)OC3C)OC2C)OC(C)C1OC1OC(CO)C(O)C(O)C1O (stereo not drawn)	?	0.28µM*	0.28µM*
COc1ccc(C2CC(=O)c3cc(-c4nc(-c5cccc([N+](=O)[O-])c5)cs4)c(=O)n(-c4ccccc4C)c3C2)cc1 (stereo not drawn)	·	5%	-13%
Brc1ccc2ncnc(NCc3ccccc3)c2c1	10µM*	·	?
Cc1cc(C)c(C#N)c(SCS(=O)Cc2ccc(Cl)cc2)n1 (stereo not drawn)	11µM*	-19%	0%
Cc1ccc(O)c(/C=N/NC(=O)CN2CCCC2)c1	-17%	·	·
CCOc1ccc(NC(=O)COC(=O)c2ccccc2OCC(=O)N(C)C)cc1	·	-7%	-12%
COc1ccccc1CCNCc1cc2cccc(C)c2nc1-c1cccs1	·	-9%	-3%
O=C(Nc1ccc(-c2nc3cccnc3s2)cc1)c1cccnc1Cl	6.3µM*	11%	-27%
COc1cc(CNCCCSc2nnnn2C)cc(Br)c1OC	·	-13%	-7%
CCCCCc1c2c(cc(O)c1C(=O)O)OC(=O)c1cc(C(=O)CCCC)c(OC)cc1O2	0.5µM*	-10%	-8%
CCCc1nc2ccccc2c(C(=O)OCC(=O)N2CCc3ccccc32)c1CC	8.9µM*	i	-11%
COc1ccc(CCNC(=O)CC(c2ccccc2)c2cc(C)ccc2O)cc1OC (stereo not drawn)	10µM*	·	·
SMILES	HCV inh	VACV mCherry inh	VACV Venus inh
COc1cccc(-c2csc(N3CCN(C(=O)Nc4ccccc4Cl)CC3)n2)c1	-22%	i	-5%
CCOC(=O)c1cc(C)n(CCc2ccccc2)c1C	?	i	?
Cc1ccc(-c2cc(-c3ccc(C)cc3)[n+](-c3ccccc3)c(-c3ccc(C)cc3)c2)cc1	25µM*	?	3.5µM*
Cc1cc(C)c(C#N)c(SCS(=O)Cc2ccccc2)n1 (stereo not drawn)	?	-10%	4%
COc1ccc(-c2sc3cc(OC)c(OC)cc3c2C#CC(C)(C)O)cc1	1.4µM*	-9%	-27%
Clc1ccc(/C=C/c2ccc3ccccc3n2)cc1Cl	·	-11%	-25%
COc1ccc(-n2nc(C(=O)NCCc3ccc(OC)c(OC)c3)c3c4ccccc4n(C)c3c2=O)cc1Cl	·	-4%	-3%
COc1ccc(-n2nc([N+](=O)[O-])c(=NCCc3ccc(Cl)cc3)n2O)cc1	-2%	-14%	-26%
COc1cc(CNCc2ccccn2)ccc1OCC(=O)NC1CCCCC1	10%	-22%	-13%
COc1cc(CNCCSc2nnnn2C)cc(Br)c1OCc1ccc(F)cc1	10µM*	·	?
